Reference: ChEMBL document CHEMBL1961873, “Compounds: GSK PKIS; Assays: Nanosyn kinase panel” (2012)

Columns and labels:
[1] = molecular target: High affinity nerve growth factor receptor (Homo sapiens) (UniProt P04629); settings: at 1 µM;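 also: each value is the mean percent inhibition of TRKA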
[2] = molecular target: BDNF/NT-3 growth factors receptor (Homo sapiens) (UniProt Q16620); settings: at 0.1 µM
[3] = molecular target: BDNF/NT-3 growth factors receptor (Homo sapiens) (UniProt Q16620); settings: at 1 µM
[4] = molecular target: NT-3 growth factor receptor (Homo sapiens) (UniProt Q16288); settings: at 0.1 µM
[5] = molecular target: NT-3 growth factor receptor (Homo sapiens) (UniProt Q16288); settings: at 1 µM
[6] = molecular target: T1, Tyrosine-protein kinase TXK (Homo sapiens) (UniProt P42681); settings: at 0.1 µM
T1 sequence (whole entry): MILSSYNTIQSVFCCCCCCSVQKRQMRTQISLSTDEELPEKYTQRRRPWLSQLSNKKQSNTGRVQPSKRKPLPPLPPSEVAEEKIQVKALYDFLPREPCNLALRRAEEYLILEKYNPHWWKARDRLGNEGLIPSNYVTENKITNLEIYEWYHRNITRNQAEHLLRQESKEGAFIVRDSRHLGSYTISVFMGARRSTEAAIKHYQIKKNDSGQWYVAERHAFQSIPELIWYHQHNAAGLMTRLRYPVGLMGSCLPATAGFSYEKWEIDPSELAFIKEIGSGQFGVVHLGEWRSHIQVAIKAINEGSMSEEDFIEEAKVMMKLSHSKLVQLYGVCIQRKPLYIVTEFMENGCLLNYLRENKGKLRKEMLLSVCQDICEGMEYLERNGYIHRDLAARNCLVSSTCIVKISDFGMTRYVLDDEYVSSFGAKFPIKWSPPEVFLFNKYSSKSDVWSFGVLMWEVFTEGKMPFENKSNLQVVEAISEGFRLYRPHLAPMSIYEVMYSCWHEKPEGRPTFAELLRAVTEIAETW

[7] = molecular target: T1, Tyrosine-protein kinase TXK (Homo sapiens); settings: at 1 µM
[8] = molecular target: Non-receptor tyrosine-protein kinase TYK2 (Homo sapiens) (UniProt P29597); settings: at 0.1 µM;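 also: each value is a mean of the inhibition readings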
[9] = molecular target: T2, Dual specificity protein kinase TTK (Homo sapiens) (UniProt P33981); settings: at 1 µM;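 also: reported figures are mean TTK inhibition at 1 µM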
T2 sequence (whole entry): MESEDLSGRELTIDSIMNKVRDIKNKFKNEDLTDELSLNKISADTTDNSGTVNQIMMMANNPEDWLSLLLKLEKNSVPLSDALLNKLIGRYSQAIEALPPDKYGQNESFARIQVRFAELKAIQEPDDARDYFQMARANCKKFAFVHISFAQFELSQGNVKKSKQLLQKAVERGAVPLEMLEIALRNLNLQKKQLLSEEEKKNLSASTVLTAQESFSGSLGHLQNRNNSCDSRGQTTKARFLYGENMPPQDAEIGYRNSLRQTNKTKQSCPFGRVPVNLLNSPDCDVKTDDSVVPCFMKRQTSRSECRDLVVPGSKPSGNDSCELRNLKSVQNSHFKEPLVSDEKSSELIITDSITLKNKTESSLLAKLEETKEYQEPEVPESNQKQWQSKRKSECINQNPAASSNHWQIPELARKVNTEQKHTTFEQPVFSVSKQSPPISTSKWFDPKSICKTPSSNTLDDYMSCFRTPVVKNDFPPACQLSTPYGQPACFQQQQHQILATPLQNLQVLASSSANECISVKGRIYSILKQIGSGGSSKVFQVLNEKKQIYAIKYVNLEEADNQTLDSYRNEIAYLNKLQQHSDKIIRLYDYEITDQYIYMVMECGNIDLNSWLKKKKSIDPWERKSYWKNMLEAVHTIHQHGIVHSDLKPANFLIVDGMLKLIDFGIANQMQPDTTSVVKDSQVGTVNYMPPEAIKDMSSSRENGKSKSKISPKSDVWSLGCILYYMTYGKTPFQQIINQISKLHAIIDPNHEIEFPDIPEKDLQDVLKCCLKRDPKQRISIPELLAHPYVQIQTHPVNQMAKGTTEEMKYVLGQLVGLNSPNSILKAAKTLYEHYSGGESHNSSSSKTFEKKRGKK

[10] = molecular target: T3, Aurora kinase A (Homo sapiens) (UniProt O14965); settings: at 0.1 µM
T3 sequence (whole entry): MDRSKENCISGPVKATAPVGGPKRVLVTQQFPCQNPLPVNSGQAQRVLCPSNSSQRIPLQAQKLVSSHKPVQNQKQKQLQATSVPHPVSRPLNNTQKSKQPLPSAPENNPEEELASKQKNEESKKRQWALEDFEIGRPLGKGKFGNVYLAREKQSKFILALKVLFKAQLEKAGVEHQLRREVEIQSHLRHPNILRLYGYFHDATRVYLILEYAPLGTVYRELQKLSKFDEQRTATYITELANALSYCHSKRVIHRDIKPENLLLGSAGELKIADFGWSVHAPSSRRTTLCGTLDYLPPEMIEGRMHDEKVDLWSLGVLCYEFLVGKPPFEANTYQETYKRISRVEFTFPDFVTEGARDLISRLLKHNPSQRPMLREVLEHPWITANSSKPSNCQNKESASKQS

[11] = molecular target: T3, Aurora kinase A (Homo sapiens); settings: at 1 µM
[12] = molecular target: Aurora kinase B (Homo sapiens) (UniProt Q96GD4); settings: at 0.1 µM
[13] = molecular target: Aurora kinase B (Homo sapiens) (UniProt Q96GD4); settings: at 1 µM
[14] = molecular target: T4, Aurora kinase C (Homo sapiens) (UniProt Q9UQB9); settings: at 0.1 µM
T4 sequence (whole entry): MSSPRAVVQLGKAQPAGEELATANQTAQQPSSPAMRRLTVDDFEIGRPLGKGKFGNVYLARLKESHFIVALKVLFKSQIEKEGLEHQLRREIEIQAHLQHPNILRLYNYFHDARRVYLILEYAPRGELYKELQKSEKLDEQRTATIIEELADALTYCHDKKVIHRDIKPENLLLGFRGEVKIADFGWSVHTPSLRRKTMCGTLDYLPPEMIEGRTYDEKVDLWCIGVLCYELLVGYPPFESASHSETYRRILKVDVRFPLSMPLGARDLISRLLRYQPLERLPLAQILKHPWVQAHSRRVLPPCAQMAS

[15] = molecular target: T4, Aurora kinase C (Homo sapiens); settings: at 1 µM
[16] = molecular target: Serine/threonine-protein kinase 10 (Homo sapiens) (UniProt O94804); settings: at 0.1 µM
[17] = molecular target: Serine/threonine-protein kinase 10 (Homo sapiens) (UniProt O94804); settings: at 1 µM
[18] = molecular target: T5, Mitogen-activated protein kinase kinase kinase kinase 2 (Homo sapiens) (UniProt Q12851); settings: at 0.1 µM
T5 sequence (whole entry): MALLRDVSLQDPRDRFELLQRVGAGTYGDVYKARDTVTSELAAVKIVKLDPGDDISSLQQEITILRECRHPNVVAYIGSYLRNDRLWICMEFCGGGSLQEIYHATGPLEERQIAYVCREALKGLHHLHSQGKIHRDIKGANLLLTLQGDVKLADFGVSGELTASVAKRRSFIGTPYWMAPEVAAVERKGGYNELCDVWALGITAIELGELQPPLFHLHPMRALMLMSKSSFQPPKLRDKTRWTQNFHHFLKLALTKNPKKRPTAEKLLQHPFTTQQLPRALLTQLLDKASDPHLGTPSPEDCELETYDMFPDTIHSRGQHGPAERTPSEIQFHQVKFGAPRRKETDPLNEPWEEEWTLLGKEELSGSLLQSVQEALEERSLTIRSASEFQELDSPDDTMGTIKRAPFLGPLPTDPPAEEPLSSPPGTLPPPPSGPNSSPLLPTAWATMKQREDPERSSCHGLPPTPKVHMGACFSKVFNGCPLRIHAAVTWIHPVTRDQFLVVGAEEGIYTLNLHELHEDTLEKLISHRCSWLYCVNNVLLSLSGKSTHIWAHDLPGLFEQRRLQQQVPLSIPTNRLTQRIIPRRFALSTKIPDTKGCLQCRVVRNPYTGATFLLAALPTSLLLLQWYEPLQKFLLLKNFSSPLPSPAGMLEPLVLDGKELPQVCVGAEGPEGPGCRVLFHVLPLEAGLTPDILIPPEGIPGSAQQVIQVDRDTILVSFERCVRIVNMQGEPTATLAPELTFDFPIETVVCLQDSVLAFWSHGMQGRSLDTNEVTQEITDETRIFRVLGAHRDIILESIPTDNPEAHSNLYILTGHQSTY

[19] = molecular target: T5, Mitogen-activated protein kinase kinase kinase kinase 2 (Homo sapiens); settings: at 1 µM
[20] = molecular target: Mitogen-activated protein kinase kinase kinase kinase 4 (Homo sapiens) (UniProt O95819); settings: at 0.1 µM
Chain of Mitogen-activated protein kinase kinase kinase kinase 4 (Homo sapiens) (O95819 2-1239 limits assumed): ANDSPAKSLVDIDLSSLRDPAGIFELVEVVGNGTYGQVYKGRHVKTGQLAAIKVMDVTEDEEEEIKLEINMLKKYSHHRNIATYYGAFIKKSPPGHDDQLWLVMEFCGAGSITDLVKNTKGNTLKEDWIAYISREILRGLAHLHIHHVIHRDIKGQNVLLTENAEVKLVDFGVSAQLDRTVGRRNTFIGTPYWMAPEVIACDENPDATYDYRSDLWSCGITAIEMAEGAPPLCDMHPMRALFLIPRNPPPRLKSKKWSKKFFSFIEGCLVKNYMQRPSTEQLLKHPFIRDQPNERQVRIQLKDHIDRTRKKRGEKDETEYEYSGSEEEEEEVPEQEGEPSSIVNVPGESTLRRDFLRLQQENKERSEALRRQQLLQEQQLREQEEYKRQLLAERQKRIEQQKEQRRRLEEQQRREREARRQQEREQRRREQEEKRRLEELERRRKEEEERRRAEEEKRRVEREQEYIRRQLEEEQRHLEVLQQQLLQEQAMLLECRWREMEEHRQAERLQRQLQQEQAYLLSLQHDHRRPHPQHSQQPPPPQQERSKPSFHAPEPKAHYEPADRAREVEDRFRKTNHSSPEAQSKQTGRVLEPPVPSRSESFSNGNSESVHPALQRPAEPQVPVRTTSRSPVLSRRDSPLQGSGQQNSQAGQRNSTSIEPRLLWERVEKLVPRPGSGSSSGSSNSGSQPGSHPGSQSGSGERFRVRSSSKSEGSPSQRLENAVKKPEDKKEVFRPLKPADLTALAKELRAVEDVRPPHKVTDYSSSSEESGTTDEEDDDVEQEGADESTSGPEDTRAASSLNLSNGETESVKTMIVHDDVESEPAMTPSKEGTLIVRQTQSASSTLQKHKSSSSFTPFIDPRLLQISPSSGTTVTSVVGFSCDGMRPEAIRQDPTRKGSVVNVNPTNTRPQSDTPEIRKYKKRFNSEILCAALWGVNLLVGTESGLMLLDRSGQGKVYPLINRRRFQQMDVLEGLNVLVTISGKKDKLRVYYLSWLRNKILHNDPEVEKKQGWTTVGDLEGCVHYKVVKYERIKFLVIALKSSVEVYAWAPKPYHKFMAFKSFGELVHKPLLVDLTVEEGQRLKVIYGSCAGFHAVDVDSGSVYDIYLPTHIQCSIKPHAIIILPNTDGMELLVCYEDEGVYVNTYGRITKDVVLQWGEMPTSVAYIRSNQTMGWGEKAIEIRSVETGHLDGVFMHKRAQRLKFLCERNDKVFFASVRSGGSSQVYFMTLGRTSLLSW

Chain of NT-3 growth factor receptor (Homo sapiens) (Q16288 32-839 limits assumed): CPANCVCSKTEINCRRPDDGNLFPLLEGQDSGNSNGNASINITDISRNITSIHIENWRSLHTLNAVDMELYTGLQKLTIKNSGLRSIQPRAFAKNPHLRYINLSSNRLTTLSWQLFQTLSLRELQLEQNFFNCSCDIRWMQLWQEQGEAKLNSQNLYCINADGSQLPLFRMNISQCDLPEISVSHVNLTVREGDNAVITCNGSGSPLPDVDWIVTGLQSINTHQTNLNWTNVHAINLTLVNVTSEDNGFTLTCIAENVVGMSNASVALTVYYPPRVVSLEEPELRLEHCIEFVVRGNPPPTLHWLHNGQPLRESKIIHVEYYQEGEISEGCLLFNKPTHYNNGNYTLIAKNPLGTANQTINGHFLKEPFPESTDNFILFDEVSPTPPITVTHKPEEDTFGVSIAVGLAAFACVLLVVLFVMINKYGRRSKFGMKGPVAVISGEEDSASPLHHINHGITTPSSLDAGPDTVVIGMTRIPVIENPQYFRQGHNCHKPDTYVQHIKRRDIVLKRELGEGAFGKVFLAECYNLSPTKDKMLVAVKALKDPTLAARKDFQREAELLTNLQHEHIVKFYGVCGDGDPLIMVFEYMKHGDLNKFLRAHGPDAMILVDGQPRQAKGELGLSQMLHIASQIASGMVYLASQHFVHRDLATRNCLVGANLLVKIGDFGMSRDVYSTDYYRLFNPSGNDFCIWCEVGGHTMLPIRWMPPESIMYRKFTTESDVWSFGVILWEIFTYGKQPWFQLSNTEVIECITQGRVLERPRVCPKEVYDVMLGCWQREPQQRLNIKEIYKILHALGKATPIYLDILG
Chain of Aurora kinase B (Homo sapiens) (Q96GD4 whole entry): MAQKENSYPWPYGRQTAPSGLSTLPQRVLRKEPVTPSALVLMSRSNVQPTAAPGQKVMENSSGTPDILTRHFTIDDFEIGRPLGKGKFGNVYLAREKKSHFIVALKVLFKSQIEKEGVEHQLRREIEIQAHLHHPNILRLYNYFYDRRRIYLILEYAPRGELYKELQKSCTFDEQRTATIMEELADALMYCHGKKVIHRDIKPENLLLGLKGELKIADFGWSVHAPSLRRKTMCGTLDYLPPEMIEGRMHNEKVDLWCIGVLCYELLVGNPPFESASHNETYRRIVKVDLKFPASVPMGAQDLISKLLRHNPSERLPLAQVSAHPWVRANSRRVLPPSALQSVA
Chain of Non-receptor tyrosine-protein kinase TYK2 (Homo sapiens) (P29597 whole entry): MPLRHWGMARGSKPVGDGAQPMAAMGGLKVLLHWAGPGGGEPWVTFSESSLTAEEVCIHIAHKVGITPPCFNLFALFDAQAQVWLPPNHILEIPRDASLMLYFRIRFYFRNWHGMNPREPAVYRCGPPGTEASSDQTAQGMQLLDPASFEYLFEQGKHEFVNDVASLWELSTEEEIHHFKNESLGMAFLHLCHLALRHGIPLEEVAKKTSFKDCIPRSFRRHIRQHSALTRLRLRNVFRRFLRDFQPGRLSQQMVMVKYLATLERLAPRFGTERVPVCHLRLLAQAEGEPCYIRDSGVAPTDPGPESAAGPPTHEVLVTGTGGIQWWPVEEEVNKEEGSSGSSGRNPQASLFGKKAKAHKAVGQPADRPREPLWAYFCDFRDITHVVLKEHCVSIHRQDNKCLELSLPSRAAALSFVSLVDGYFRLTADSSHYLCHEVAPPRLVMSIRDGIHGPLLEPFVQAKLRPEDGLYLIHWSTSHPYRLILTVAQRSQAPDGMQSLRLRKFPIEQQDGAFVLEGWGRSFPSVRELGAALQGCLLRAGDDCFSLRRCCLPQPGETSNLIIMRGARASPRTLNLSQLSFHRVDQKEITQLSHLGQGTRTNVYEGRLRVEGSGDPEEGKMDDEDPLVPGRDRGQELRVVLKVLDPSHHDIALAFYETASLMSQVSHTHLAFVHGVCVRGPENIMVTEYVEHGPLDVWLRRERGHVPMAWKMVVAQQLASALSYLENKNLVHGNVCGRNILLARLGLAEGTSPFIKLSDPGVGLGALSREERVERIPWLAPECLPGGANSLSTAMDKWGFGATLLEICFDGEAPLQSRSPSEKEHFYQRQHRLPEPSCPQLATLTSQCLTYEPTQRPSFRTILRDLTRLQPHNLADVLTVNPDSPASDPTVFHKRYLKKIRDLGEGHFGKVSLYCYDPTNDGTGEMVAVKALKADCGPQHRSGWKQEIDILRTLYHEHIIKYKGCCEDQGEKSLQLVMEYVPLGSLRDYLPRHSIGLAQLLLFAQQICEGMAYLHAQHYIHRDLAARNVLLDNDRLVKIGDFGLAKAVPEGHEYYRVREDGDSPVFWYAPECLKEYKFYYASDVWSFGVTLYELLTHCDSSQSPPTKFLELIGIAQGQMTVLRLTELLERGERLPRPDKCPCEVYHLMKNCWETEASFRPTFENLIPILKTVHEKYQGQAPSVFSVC
Chain of BDNF/NT-3 growth factors receptor (Homo sapiens) (Q16620 32-822 limits assumed): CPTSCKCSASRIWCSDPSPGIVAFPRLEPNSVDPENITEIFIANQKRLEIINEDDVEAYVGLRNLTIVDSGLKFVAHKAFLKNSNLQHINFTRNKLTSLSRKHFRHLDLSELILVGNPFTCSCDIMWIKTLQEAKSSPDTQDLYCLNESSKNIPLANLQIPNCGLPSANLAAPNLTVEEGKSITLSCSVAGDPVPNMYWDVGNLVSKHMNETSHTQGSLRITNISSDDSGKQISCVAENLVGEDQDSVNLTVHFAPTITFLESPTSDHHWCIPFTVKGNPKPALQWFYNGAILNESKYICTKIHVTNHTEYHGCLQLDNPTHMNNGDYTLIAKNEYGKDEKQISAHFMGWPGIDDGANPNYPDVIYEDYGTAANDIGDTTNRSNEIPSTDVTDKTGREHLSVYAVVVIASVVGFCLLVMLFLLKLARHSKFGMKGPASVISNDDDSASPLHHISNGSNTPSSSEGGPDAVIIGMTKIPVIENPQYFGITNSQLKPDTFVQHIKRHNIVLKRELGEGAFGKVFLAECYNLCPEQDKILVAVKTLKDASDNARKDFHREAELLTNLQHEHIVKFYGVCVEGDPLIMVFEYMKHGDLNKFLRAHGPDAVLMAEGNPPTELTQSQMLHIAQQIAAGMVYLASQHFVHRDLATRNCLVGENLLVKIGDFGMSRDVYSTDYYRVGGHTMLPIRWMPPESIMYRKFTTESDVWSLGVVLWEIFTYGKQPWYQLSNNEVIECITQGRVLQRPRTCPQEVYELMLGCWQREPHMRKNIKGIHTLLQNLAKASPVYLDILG

Compound	inhibition [1]	inhibition [2]	inhibition [3]	inhibition [4]	inhibition [5]	inhibition [6]	inhibition [7]	inhibition [8]	inhibition [9]	inhibition [10]	inhibition [11]	inhibition [12]	inhibition [13]	inhibition [14]	inhibition [15]	inhibition [16]	inhibition [17]	inhibition [18]	inhibition [19]	inhibition [20]
COc1cccc(-n2ncc3c(N/N=C/c4ccc(C)cc4)ncnc32)c1	5.28%	3.97%	5.08%	3.96%	2.64%	7.7%	7.5%	-1.37%	19.1%	3.98%	11.8%	4.27%	6.65%	1.92%	4.66%	5.12%	10.9%	0.91%	4.23%	4.74%
Cc1ccc(NC(=O)CC2CC2)cc1-c1ccc(C(=O)NCC2CC2)cc1	1.04%	1.14%	3.38%	2.32%	4.16%	3.64%	5.85%	-4.51%	7.66%	4.04%	8.68%	0.07%	6.1%	1.19%	-2.19%	3.11%	8.8%	0.05%	3.42%	2.06%
CCn1c(-c2nonc2N)nc2ccc(F)cc21	2.84%	4.03%	4.23%	3.74%	4.75%	1.94%	0.47%	-3.66%	11.6%	3.17%	4.08%	1.24%	7.81%	1.48%	-2.72%	9.56%	13.5%	1.16%	2.01%	4.2%
COC(=O)Nc1nc2cc(Oc3ccc(NC(=O)Nc4cccc(Br)c4)cc3)ccc2[nH]1	55.6%	19.7%	32.5%	20.9%	38.8%	2.73%	4.17%	0.49%	8.12%	0.95%	7.48%	8.64%	21%	11.4%	42.5%	20.5%	34.2%	3.41%	10.2%	3.09%
NS(=O)(=O)c1cccc(-c2cc3ccncc3cc2OCc2ccccc2)c1	5.54%	2.94%	6.23%	1.81%	6.72%	4.1%	10.2%	-2.99%	11.2%	3.18%	16.9%	7.33%	17.9%	8.37%	12.4%	8.31%	10.8%	3.01%	10.2%	7.44%
CCn1c(-c2nonc2N)nc2c(C#CC(C)(C)O)nc(OCCNC)cc21	6.23%	3.15%	3.59%	1.5%	2.5%	3.81%	2.46%	-0.47%	9.85%	1.75%	4.63%	2.66%	5.49%	-0.74%	3.76%	5.14%	8.89%	0.49%	3.15%	3.57%
FC(F)(F)c1ccc(-c2nn3ncccc3c2-c2ccnc(Nc3ccc4c(c3)OCCO4)n2)cc1	0.14%	1.21%	3.15%	1.88%	4.32%	6.36%	4.7%	3.04%	2.98%	-2.66%	29.2%	7.15%	11.2%	4.98%	12.1%	10.5%	30.1%	6.41%	6.88%	3.6%
OCc1ccc(-c2nc(-c3ccccn3)c(-c3ccc4c(c3)OCO4)[nH]2)cc1	3.45%	3.16%	1%	4.37%	3%	6.42%	12.5%	-1.9%	9.01%	4.4%	11%	6.24%	11.7%	3.67%	12.5%	6.01%	4.97%	1.15%	2.87%	5.21%
COC(=O)c1ccc2c(c1)C(=Cc1cc(Br)c(O)c(Br)c1)C(=O)N2	6.54%	3.26%	8.43%	2.35%	12.1%	6.42%	12.3%	5.83%	25.2%	30.8%	80.4%	2.96%	8.43%	-0.01%	15.2%	6.1%	10.6%	1.53%	4.06%	45.5%
CCCN1CCCC(c2ccc(Nc3nc(Nc4cc(F)ccc4C(N)=O)c4cc[nH]c4n3)c(OC)c2)C1 (stereo not given)	5.65%	4.46%	6.11%	3.36%	5.51%	3.48%	6.47%	-2.19%	79.6%	1.81%	7.44%	-0.78%	3.45%	-0.09%	5.81%	7.27%	24.8%	9.87%	48.9%	38.3%
O=C(Nc1ccc(Oc2ccc3[nH]c(NC(=O)c4ccco4)nc3c2)cc1)Nc1cc(C(F)(F)F)ccc1F	85.5%	27.8%	73.9%	30.8%	89.6%	-1.98%	-1.15%	1.41%	13.6%	-1.76%	15.1%	5.43%	38.8%	8.04%	82.4%	35.6%	76.7%	2.98%	28.9%	0.47%
c1ccc(Nc2ncc(-c3ccccc3)o2)cc1	6.98%	2.68%	9.78%	4.23%	8.89%	2.01%	6.4%	-2.68%	16.1%	2.24%	15.2%	3.84%	10.3%	0.81%	16%	3.84%	9.44%	1.03%	5.7%	5.9%
Cc1ccc2c(-c3ccnc(Nc4cccc(C(F)(F)F)c4)n3)c(-c3ccccc3)nn2n1	7.09%	4.09%	5.15%	2.41%	5.05%	6.16%	17.2%	-1.28%	10.6%	1.82%	6.06%	5.03%	7.6%	3.89%	9.67%	8.49%	11.5%	-0.05%	9.38%	7.07%
